Bioassay records: PubChem BioAssay, several laboratories
CYP2C9 activ – increases human cytochrome P450 2C9 activity. P11712. recombinant CYP2C9, luciferin-H conversion, luminescence; hits give high values; factor 1 = untreated enzyme, 0 = blocked. 96,000 tested, 1.4% active. activation factor at 5 µM;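 active = activation factor of 2 or more for CYP2C9 at a 5 µM dose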;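 note: 0 = sulfaphenazole-blocked wells and 1 = vehicle-only wells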
Target sequence (P11712 whole entry, looked up): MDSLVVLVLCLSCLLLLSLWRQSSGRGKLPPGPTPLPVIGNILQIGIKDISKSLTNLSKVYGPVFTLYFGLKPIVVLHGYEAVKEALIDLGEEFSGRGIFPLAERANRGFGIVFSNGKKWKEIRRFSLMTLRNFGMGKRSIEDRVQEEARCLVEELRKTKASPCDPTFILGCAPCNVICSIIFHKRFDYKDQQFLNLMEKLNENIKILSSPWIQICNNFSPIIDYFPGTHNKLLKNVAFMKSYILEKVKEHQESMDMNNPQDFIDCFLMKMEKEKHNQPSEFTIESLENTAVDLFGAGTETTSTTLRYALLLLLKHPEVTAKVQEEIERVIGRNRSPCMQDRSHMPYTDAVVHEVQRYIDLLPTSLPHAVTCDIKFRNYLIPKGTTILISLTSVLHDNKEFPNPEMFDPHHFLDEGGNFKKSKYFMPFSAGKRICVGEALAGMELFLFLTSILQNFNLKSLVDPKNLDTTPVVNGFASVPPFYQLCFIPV
PostGolgi yeast – growth inhibition of a yeast mutant, post-Golgi transport screen; 98,000 tested, 0.9% active; inhibition, % at 10 µM; post-Golgi transport phenotypic cell assay; AID 739;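 note: yeast cells grown in 1536-well plates; yeast grown about 18 h at 30C before absorbance read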
CYP2C19 activ – increases human CYP2C19 enzyme activity | P33261 | recombinant CYP2C19, luciferin-H EGE luminescence; hits give high values; 0 = fully inhibited enzyme, 1 = untreated enzyme | activation factor at 5 µM | 96,000 tested, under 10 active | AID 1025;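 active = activation factor of at least 2 at 5 µM in the primary screen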;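 note: 0 = wells with 2.5 mM tranylcypromine and 1 = vehicle-only wells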
CYP2C19 inh – inhibitors of human CYP2C19; P33261; CYP2C19 Supersomes, luciferin-H EGE luminescence, 30 min; inhibition, % at 5 µM; 96,000 tested, 21% active;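 active = CYP2C19 inhibition above a set limit at 5 µM in the primary screen, cut at about 50% in these data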;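 note: plate controls were negative control wells for no effect and 2.5 mM tranylcypromine positive control for full effect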
PostGolgi ctrl – growth of the yeast control strain, post-Golgi counter-screen | efflux-deficient yeast background strain, growth absorbance A615, 16 h | inhibition, % at 10 µM | 98,000 tested, 5% active | AID 738
CYP2C9 inhib – inhibitors of human CYP2C9; 96,000 tested, 20% active; P11712; inhibition, % at 5 µM; CYP2C9 Supersomes, luciferin-H conversion, luminescence;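 active = blocking of liver enzyme CYP2C9 beyond about 50% at 5 µM, limit read from the data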
Starred values were filed as active, the others as inactive; · = no result given. Only some compounds are listed: those with a hit (about 32% of all), similar ones and a draw of the others. Cut-off read from the data, not from the text of the source, unless noted: active = inhibition above about 30%; inactive = the rest.

SMILES	CYP2C9 activ	PostGolgi yeast	CYP2C19 activ	CYP2C19 inh	PostGolgi ctrl	CYP2C9 inhib
CCOC(=O)C(NC(=O)c1ccccc1OCC)(Nc1ncccn1)C(F)(F)F (stereo unspecified)	0.9	2	0.7	30	23	11
COc1ccccc1-n1c(SCC(=O)Nc2ccccc2C)nc(O)cc1=O	0.9	8	1	5	37*	7
COC(=O)/C=C1\S/C(=N/NC(=O)c2ccccc2)NC1=O	0.2	-2	0.9	7	-1	81*
CCC(OC(=O)c1cccs1)C(=O)NC1CCCCC1 (stereo unspecified)	0.7	3	0.2	75*	10	28
CCCN1Cc2cccc(C(=O)N3CCN(c4ccccc4)CC3)c2C1=O	0.7	-5	0.5	50*	1	29
CC1(C)Cc2c(sc3c2c(=N)n(Cc2ccco2)c(=O)n3Cc2ccc(Cl)cc2)CO1	0.7	6	0.9	10	97*	35
Cc1ccc(Oc2ncccc2/C=N/OCc2ccc(Cl)c(Cl)c2)cc1	1.2	3	1.2	-15	-1	-17
CN1CCN(c2ccc(NC(=O)Cc3ccccc3)cc2)CC1	0.8	-2	0.9	8	5	20
C=C(C)CSc1nnc(CCNC(=O)OC(C)(C)C)o1	0.7	9	0.1	87*	6	34
COc1cc2[nH]c(=O)n(Cc3ccc(C(=O)NCC4CCCO4)cc3)c(=O)c2cc1OC (stereo unspecified)	0.8	-1	0.9	5	11	18
Cc1ccc(C(C)C)c(OCCNC(=S)Nc2cccc3ccccc23)c1	0.2	-6	0.1	85*	1	84*
CCCC(C)C(=O)Nc1nc(C)c(-c2csc(Nc3ccccc3OC)n2)s1 (stereo unspecified)	0.3	-2	0.8	23	1	74*
Cc1cccc(/C=N/NC(=O)c2cc3c(s2)-c2ccccc2CC3)c1	1	27	0.9	9	27	4
CC1=C(C#N)C(c2ccoc2)C(C(=O)OCc2ccccc2)=C(N)S1 (stereo unspecified)	0	-8	0	98*	25	100*
COc1ccccc1NC(=O)c1ccc(CN(c2cc(Cl)ccc2C)S(=O)(=O)c2ccccc2)cc1	0.8	-2	1	-4	-1	20
Oc1oc(-c2ccccc2)nc1C=NCc1ccncc1	·	2	·	·	3	·
COc1ccc(NC(=O)C2CCCN(S(=O)(=O)c3cccs3)C2)cc1OC (stereo unspecified)	0.7	-4	0.8	24	8	31
COc1ccc(Cc2nnc(SCc3nc4ccccc4c(=O)[nH]3)o2)cc1	0.8	0	0.7	26	-2	18
N/C(=N\c1nc2c(c(=O)[nH]1)CCCC2)Nc1ccccc1	1	-1	1.1	-12	-10	-4
CCc1nnc(NC(=O)CN2CCN(C3CCCCC3)CC2)s1	1.1	-7	1.1	-12	4	-9
Cc1cc(C)cc(N2CC(c3nc4ccccc4n3C)CC2=O)c1 (stereo unspecified)	1.4	1	0.9	12	6	-36
Cc1ccc(C(C)C)c(OCCN2C(=O)NC(C)(C)C2=O)c1	0.6	11	0.2	77*	7	43
COc1ccc2[nH]c(=O)c(CN(CCO)S(=O)(=O)c3ccc4c(c3)OCCO4)cc2c1	0.5	-15	0.2	75*	2	48
Cn1c(=O)c2c(nc(N3CCCCCC3)n2CC(O)COc2ccccc2)n(C)c1=O (stereo unspecified)	0.7	12	0.9	7	11	28
CC(=O)OCCCNc1cc(Sc2nc3ccccc3s2)c2nonc2c1[N+](=O)[O-]	1	-2	1.1	-13	43*	-4
SMILES	CYP2C9 activ	PostGolgi yeast	CYP2C19 activ	CYP2C19 inh	PostGolgi ctrl	CYP2C9 inhib
O=CNC(Cc1ccccc1)C(=O)O (stereo unspecified)	1	-6	1	3	9	-3
COc1ccc([N+](=O)[O-])cc1NC(=S)Nc1ccccc1	0.6	0	0.5	50*	-2	42
Cc1c(NC(=O)C(C)Sc2ccccc2)c(=O)n(-c2ccccc2)n1C (stereo unspecified)	1	-7	0.8	15	1	-4
Cc1cc(-c2ccccc2)nc2[nH]n(-c3ccccc3)c(=O)c12	0.4	-7	0.9	10	-3	59*
O=C(CCn1c(=O)[nH]c2ccsc2c1=O)NCCc1ccc(Cl)cc1	0.6	10	0.3	70*	5	36
O=C(NCC1CCCO1)C1c2ccccc2C(=O)N1Cc1ccc2c(c1)OCO2 (stereo unspecified)	0.9	18	1	3	7	5
Cn1c(Cn2nnc3ccccc32)nnc1SCC(=O)c1ccc(F)cc1	0.9	0	1.1	-7	16	5
OC(COc1ccc2ccccc2c1Br)Cn1ccnc1 (stereo unspecified)	0	-5	0	99*	7	96*
Cc1ccc(C)c2[nH]c(=O)c(CCNC(=O)c3ccc(S(=O)(=O)N(C)C)cc3)cc12	0.4	-7	0.8	17	1	59*
Cc1ccc(N(C(=O)Cn2nnc3ccccc32)C(C(=O)NC2CCCCC2)c2cn(C)nc2C)cc1 (stereo unspecified)	0.9	5	0.3	67*	2	12
Cn1cc(SCC(=O)N2CCN(c3ccccc3)CC2)c2ccccc21	1	-11	0	99*	9	4
CCOC(=O)C(/C=C(\C#N)C(=O)OCC)=C(/N)N1CCN(c2ccc(Cl)cc2)CC1	0.8	-4	0.8	18	-8	21
Cc1cc(C)nc(N(C#N)S(=O)(=O)c2ccccc2Cl)n1	·	2	·	·	4	·
CCOC(=O)Cn1c(=O)oc2cc(S(=O)(=O)Nc3cc(Cl)ccc3OC)ccc21	0.4	2	0.6	36	7	61*
COc1ccccc1C1NC(=O)NC(C)=C1C(C)=O (stereo unspecified)	·	-7	·	·	6	·
CCOC(=O)c1ccc(N2C(=O)C(O)=C(C(C)=O)C2c2ccccn2)cc1 (stereo unspecified)	0.5	-1	1.1	-6	-6	52*
Cc1cc(C)nc(NC(=O)c2cccc(Cl)c2)n1	1	3	0.9	5	13	2
CN(C)c1ccc(C=Nc2ccccc2C(N)=O)cc1	0.7	-6	0.5	46	11	35
CC(C)C(NC=C1C(=O)OC(C)(C)OC1=O)C(=O)O (stereo unspecified)	0.3	-6	1	2	3	65*
COc1ccc(Cn2c(N)c(C#N)c3nc4ccccc4nc32)cc1OC	0.3	-5	0.1	90*	10	67*
CCNC(=S)NNC(=O)Cn1nc(C)cc1C	1	-7	1.1	-7	7	-2
CCN1C(=O)c2cccc3c(NS(=O)(=O)c4ccc(NC(C)=O)cc4)ccc1c23	0.1	-4	0	99*	-9	86*
Cc1ccc(S(=O)(=O)N2CCOCC2)cc1C(=O)NCc1cccnc1	1.1	-1	0.7	28	0	-9
COc1cccc(S(=O)(=O)Nc2cccnc2)c1	1.1	-3	0.8	24	20	-10
O=c1c2ccccc2oc2nc(-c3ccco3)n(Cc3ccccc3)c(=O)c12	1	-3	0.9	7	9	5
